Laboratory results reported in PubChem BioAssay AID1159580 (chemical genetic matrix, 2015).
The whole screen tested about 5,500 compounds, of which about 2,000 (36%) were called active. About 18% were inconclusive and are not listed. Rule as the data show it: active = normalized growth mostly below about 0.91 (no sharp cut-off); inconclusive = no clear call, values can overlap the other calls; inactive = mostly above about 0.92. This is one part of the list.

Assay: chemical genetic growth profiling, strain panel (AID 1159580);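 also: tested at 20 µM; growth read once vehicle control cultures reached saturation at 30 °C; 1 = growth at the plate median or of vehicle wells; lower values mean less growth of the strain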
Conditions: S. cerevisiae deletion strains, growth OD

Measured: normalized growth

CC12CCC(O)CC1CCc1ccccc12 (configuration not stated)
active: locus YDR392W, strain spt3, active compounds read low 0.634 | locus YLR262C, strain YPT6 (second series), active compounds read low 0.826
inactive: locus YAL021C, strain ccr4, active compounds read low 0.993 | locus YAL026C, strain drs2, active compounds read low 0.972 | locus YAL030W, strain snc1, active compounds read low 0.982 | locus YBL061C, strain skt5, active compounds read low 0.967 | locus YBR009C, strain hhf1, active compounds read low 0.932 | locus YBR023C, strain chs3, active compounds read low 0.967 | locus YBR171W, strain sec66, active compounds read low 0.938 | locus YBR231C, strain swc5, active compounds read low 0.998 | locus YBR279W, strain paf1, active compounds read low 0.981 | locus YCL011C, strain gbp2, active compounds read low 0.981 | locus YCL016C, strain dcc1, active compounds read low 0.977 | locus YCL061C, strain MRC1, active compounds read low 0.967 | locus YCL069W, strain vba3, active compounds read low 0.974 | locus YCR088W, strain abp1, active compounds read low 0.978 | locus YDL005C, strain med2, active compounds read low 0.97 | locus YDL040C, strain nat1, active compounds read low 0.979 | locus YDR001C, strain nth1, active compounds read low 0.971 | locus YDR069C, strain doa4, active compounds read low 0.984 | locus YDR137W, strain rgp1, active compounds read low 0.871 | locus YDR159W, strain sac3, active compounds read low 0.936 | locus YDR195W, strain ref2 1 | locus YDR297W, strain sur2, active compounds read low 0.971 | locus YDR334W, strain swr1, active compounds read low 0.989 | locus YDR335W, strain msn5, active compounds read low 0.972 | locus YEL003W, strain gim4, active compounds read low 0.96 | locus YEL037C, strain rad23, active compounds read low 0.98 | locus YEL061C, strain CIN8 (second series), active compounds read low 0.964 | locus YER015W, strain faa2, active compounds read low 0.983 | locus YER016W, strain bim1, active compounds read low 0.969 | locus YER111C, strain swi4, active compounds read low 0.96 | locus YER155C, strain BEM2 (second series), active compounds read low 0.944 | locus YFR010W, strain ubp6, active compounds read low 0.979 | locus YGL167C, strain pmr1, active compounds read low 0.962 | locus YGL173C, strain kem1, active compounds read low 0.957 | locus YGL227W, strain vid30, active compounds read low 0.961 | locus YGL240W, strain doc1, active compounds read low 0.901 | locus YGL253W, strain hxk2, active compounds read low 0.969 | locus YHR013C, strain ard1, active compounds read low 0.974 | locus YHR027C, strain rpn1, active compounds read low 0.991 | locus YHR142W, strain chs7, active compounds read low 0.973 | locus YJL092W, strain hpr5, active compounds read low 0.983 | locus YJL095W, strain BCK1 (second series), active compounds read low 0.99 | locus YJL115W, strain asf1, active compounds read low 0.977 | locus YJL129C, strain trk1, active compounds read low 0.92 | locus YJL154C, strain vps35, active compounds read low 0.99 | locus YJL164C, strain tpk1, active compounds read low 0.968 | locus YJL166W, strain qcr8, active compounds read low 0.946 | locus YJL187C, strain SWE1, active compounds read low 0.971 | locus YKL160W, strain elf1, active compounds read low 0.993 | locus YKR026C, strain gcn3, active compounds read low 0.954 | locus YKR091W, strain srl3, active compounds read low 0.969 | locus YLL001W, strain dnm1, active compounds read low 0.991 | locus YLL026W, active compounds read low 0.982 | locus YLL041C, strain sdh2, active compounds read low 0.974 | locus YLR027C, strain aat2, active compounds read low 0.984 | locus YLR221C, strain rsa3, active compounds read low 0.98 | locus YLR258W, strain gsy2, active compounds read low 0.968 | locus YLR320W, strain mms22, active compounds read low 0.906 | locus YLR342W, strain FKS1, active compounds read low 0.965 | locus YLR357W, strain rsc2, active compounds read low 0.935 | locus YLR370C, strain arc18, active compounds read low 0.969 | locus YLR384C, strain iki3, active compounds read low 0.993 | locus YML120C, strain ndi1, active compounds read low 0.955 | locus YMR058W, strain fet3, active compounds read low 0.97 | locus YMR125W, strain sto1, active compounds read low 1 | locus YMR129W, active compounds read low 0.961 | locus YMR205C, strain PFK2, active compounds read low 0.902 | locus YMR231W, strain pep5, active compounds read low 0.988 | locus YNL071W, strain lat1, active compounds read low 0.959 | locus YNL209W, strain ssb2, active compounds read low 0.988 | locus YNL248C, strain rpa49, active compounds read low 0.985 | locus YNL322C, strain KRE1 (second series), active compounds read low 0.959 | locus YNR049C, strain mso1, active compounds read low 0.971 | locus YOR001W, strain rrp6, active compounds read low 0.967 | locus YOR070C, strain gyp1, active compounds read low 0.973 | locus YOR080W, strain dia2, active compounds read low 0.968 | locus YOR083W, strain WHI5, active compounds read low 0.99 | locus YOR106W, strain vam3, active compounds read low 0.966 | locus YOR265W, strain rbl2, active compounds read low 0.992 | locus YOR270C, strain vph1, active compounds read low 0.94 | locus YOR290C, strain snf2, active compounds read low 0.898 | locus YPL051W, strain arl3, active compounds read low 0.986 | locus YPL078C, strain atp4, active compounds read low 0.973 | locus YPL106C, strain sse1, active compounds read low 1.01 | locus YPL240C, strain hsp82, active compounds read low 0.991
